Compound activity from PubChem.
Rows were chosen to be rich in hits. Some 0.73% of all compounds tested hit in one or more screens of this group.
Vc quorum ag – inducers of Vibrio cholerae quorum light production without autoinducers, primary screen, BH1578 luxS cqsA deficient, single point | V. cholerae BH1578 lux reporter, luminescence, 6 h | activation, % at 18.7 µM | 350,000 tested, 0.16% active; in the data active means activation mostly above about 9.7%, no sharp cut-off
BioA inh – M. tuberculosis BioA enzyme inhibitors, primary screen, biochemical, plate reader, single point, HTS; 360,000 tested, 0.096% active; purified M. tuberculosis BioA enzyme; inhibition, % at 9.99 µM; AID 602481, 2012; in the data active means inhibition above about 40%
TcdB inh – TcdB glycohydrolase inhibitors, primary screen, biochemical, single point, plate reader; inhibition, % at 9.99 µM; TcdB glycohydrolase enzymatic assay; Toxin B (Clostridioides difficile), P18177; AID 652162, 2013; 350,000 tested, 0.24% active; in the data active means inhibition above about 10%
DUSP3 inh – VHR1 phosphatase inhibitors, primary screen, biochemical, absorbance, uHTS; recombinant VHR phosphatase, pNPP absorbance; inhibition, % at 13.3 µM; 290,000 tested, 0.52% active; in the data active means inhibition above about 50%
Target sequence (P51452 whole entry, looked up): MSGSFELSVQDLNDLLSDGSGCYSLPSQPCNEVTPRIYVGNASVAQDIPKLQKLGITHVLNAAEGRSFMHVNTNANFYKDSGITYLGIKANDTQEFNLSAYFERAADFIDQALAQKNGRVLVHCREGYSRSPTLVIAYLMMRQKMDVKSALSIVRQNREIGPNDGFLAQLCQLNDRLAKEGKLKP
Yp Topo-I inh – Yersinia pestis topoisomerase I inhibitors, primary screen, biochemical, cleavage product accumulation, plate reader, single point; Y. pestis Topo-I cleavage product accumulation; activity, % at 10 µM; 360,000 tested, 0.064% active; AID 504884, 2011; in the data active means activity above about 50%, passing the limit was not always enough
* hit, by the source's call.

Screening CCCn1nnnc1NCc1cccc(Cl)c1 returned Vc quorum ag -1, BioA inh -2, TcdB inh 3, DUSP3 inh 53* and Yp Topo-I inh 1.
`Cc1ccccc1OCc1nnc(SCC(=O)Nc2ccc3c(c2)oc2ccccc23)n1C` gave Vc quorum ag inactive, BioA inh 0, DUSP3 inh -9 and Yp Topo-I inh -6.
CO[C@H]1CN(C)C(=O)c2ccc(NC(=O)c3ccc(Oc4ccccc4)cc3)cc2OC[C@H](C)NC[C@H]1C was read as BioA inh 4 and TcdB inh 1.
Screening Cc1nn(Cc2ccccc2)c(Cl)c1/C=N/NC(=O)c1cccnc1 returned Vc quorum ag -1, BioA inh 104*, TcdB inh 1, DUSP3 inh 5 and Yp Topo-I inh 7.
Screening CCNC(=O)C[C@H]1CC[C@@H]2[C@@H](COc3ccc(NC(=O)c4cccc(OC)c4)cc3C(=O)N2C)O1 returned BioA inh 1 and TcdB inh 10*.
COc1cccc(C(=O)Nc2ccc3c(c2)OC[C@@H](C)N(C(C)=O)C[C@H](C)[C@H](OC)CN(C)C3=O)c1 was read as BioA inh 0 and TcdB inh 0.
CCn1c(=O)n(CC)c2cc(N3CCCC3)c(NC(=O)c3c(F)cccc3F)cc21 was read as Vc quorum ag inactive, BioA inh 3, TcdB inh 1, DUSP3 inh 57* and Yp Topo-I inh 4.
Screening CO[C@@H]1CN(C)C(=O)c2ccc(NS(C)(=O)=O)cc2OC[C@H](C)N(CC2CCOCC2)C[C@H]1C returned BioA inh -2 and TcdB inh 0.
C[C@@H]1CN([C@@H](C)CO)C(=O)c2cc(NC(=O)Nc3cccc4ccccc34)ccc2O[C@@H](C)CCCCO[C@@H]1CN(C)S(=O)(=O)c1cn(C)cn1 was read as BioA inh -5 and TcdB inh -1.
Screening Oc1ccc(CCc2ccccn2)cc1 returned Vc quorum ag inactive, BioA inh 0, TcdB inh 14* and Yp Topo-I inh 7.
Screening Cc1cccc(CN2CCCN(Cc3ccc(Cl)cc3)S2(=O)=O)c1 returned Vc quorum ag 2, TcdB inh 0, DUSP3 inh 2 and Yp Topo-I inh 57*.
Screening O=C(N[C@H]1CC[C@@H](CCNS(=O)(=O)c2ccc(Cl)cc2)O[C@@H]1CO)c1cccc(F)c1 returned BioA inh 6 and TcdB inh -10.
Screening O=C(C[C@@H]1CC[C@H]2[C@@H](COC[C@H](O)CN2C(=O)c2ccccn2)O1)NC1CCC1 returned BioA inh -2 and TcdB inh 17*.
Screening COCC#Cc1ccc2c(c1)O[C@H](CN(C)C(=O)CC1CC1)[C@@H](C)CN([C@H](C)CO)S2(=O)=O returned BioA inh -1 and TcdB inh 12*.
`COCC(=O)N(C)C[C@H]1Oc2ncc(-c3ccccc3C)cc2C(=O)N([C@H](C)CO)C[C@@H]1C` gave BioA inh -2 and TcdB inh 0.
For COc1ccc(-n2cc(-c3ccc(OC)c(OC)c3)[nH]c2=S)cc1 the results were Vc quorum ag 3, TcdB inh 1, DUSP3 inh 51* and Yp Topo-I inh 6.
CC(=O)c1cccc(NC(=O)CCc2nnc3ccc(NCc4ccc5c(c4)OCO5)nn23)c1 was read as Vc quorum ag inactive, TcdB inh 0, DUSP3 inh 57* and Yp Topo-I inh 73*.
Screening O=C(C[C@H]1CC[C@@H]2[C@H](COC[C@H](O)CN2Cc2cocn2)O1)NCc1cccc(F)c1 returned BioA inh -1 and TcdB inh -1.
Cc1cccc(NC(=O)c2ccc(N3CCOCC3)c([N+](=O)[O-])c2)n1 was read as Vc quorum ag -1, BioA inh -2, TcdB inh 13*, DUSP3 inh 18 and Yp Topo-I inh 5.
Screening Nn1c(SCc2ccccc2F)nnc1-c1ccccn1 returned Vc quorum ag -1, BioA inh 0, TcdB inh 14*, DUSP3 inh 13 and Yp Topo-I inh 1.
